Source: PubChem (The Scripps Research Institute Molecular Screening Center)
BaF3 tox: reduces parental Ba/F3 cell viability, JAK2V617F counter-screen; inhibition, % at 5.6 µM; CellTiter-Glo ATP luminescence; 1.1% of 220,000 active; AID 1486;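 active means inhibition above a per-campaign cutoff, the mean inhibition of all tested compounds plus 3 SD, cut at about 27% in these data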;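 further: 0% = DMSO wells and 100% = JAK Inhibitor I control wells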
IEC-6 tox-1: kills IEC-6 intestinal cells in KLF5 counter-screen. IEC-6 cytotoxicity, luminescence viability. inhibition, % at 5 µM. 0.78% of 290,000 active. AID 1825;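 further: 0% = plate median of test compound wells and 100% = cytotoxic reference compound wells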
Ba/F3 V617F tox: loss of viability in JAK2V617F-driven Ba/F3 cells | 1.1% of 220,000 active | inhibition, % at 5.6 µM | Ba/F3 EpoR-JAK2V617F viability, ATP luminescence;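 active means inhibition above the campaign mean plus 3 SD over all tested compounds, cut at about 24% in these data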;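 further: cytokine-independent growth of Ba/F3 cells driven by EpoR plus mutant JAK2; 0% = DMSO-treated cells and 100% = JAK inhibitor I control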
GPR7 antagonist: antagonists of human GPR7 (neuropeptides B/W receptor 1); 1.1% of 290,000 active; inhibition, % at 4.4 µM; AID 1861; GPR7-expressing cells, fluorescence antagonist assay; in the data active means inhibition above about 16%, passing the limit was not always enough;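 further: cells stimulated with the agonist NPW; 0% = agonist with vehicle and 100% = vehicle without agonist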
Target sequence (P48145 whole entry, looked up): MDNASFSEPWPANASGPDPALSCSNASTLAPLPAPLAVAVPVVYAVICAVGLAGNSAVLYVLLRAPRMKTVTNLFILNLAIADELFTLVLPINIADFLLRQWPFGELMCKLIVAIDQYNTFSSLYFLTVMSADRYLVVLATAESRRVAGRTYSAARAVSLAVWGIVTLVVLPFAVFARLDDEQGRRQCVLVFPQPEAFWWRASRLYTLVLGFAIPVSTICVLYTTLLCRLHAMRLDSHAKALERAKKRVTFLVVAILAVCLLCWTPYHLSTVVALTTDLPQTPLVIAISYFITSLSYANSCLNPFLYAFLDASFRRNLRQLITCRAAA
DNA FID counter: counter-screen for HCV NS3 helicase inhibitors: DNA intercalator displacement; inhibition, % at 7.9 µM; DNA fluorescent intercalator displacement, fluorescence; AID 1845; 0.17% of 290,000 active; in the data active means inhibition above about 37%;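 further: 0% = vehicle and 100% = reference compound; higher means more ethidium bromide displaced from hairpin DNA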
KLF5 inhibitor: inhibitors of KLF5 expression | DLD-1 KLF5 promoter-luciferase reporter, luminescence | inhibition, % at 5 µM | 0.23% of 290,000 active;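 active means inhibition above a per-plate limit of that plate's mean compound inhibition plus 3 SD, cut at about 60% in these data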;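 further: 0% = DMSO wells and 100% = LY294002 at 200 µM; higher means less KLF5 promoter-driven luciferase light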
KLF5 inh confirm: confirmation of KLF5 inhibitors; 79% of 610 active; DLD-1 KLF5 promoter firefly luciferase reporter, luminescence; AID 1834; shares compounds with KLF5 inhibitor; inhibition, % at 4 µM;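 active means inhibition above a set limit taken from the earlier primary screen, cut at about 63% in these data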;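 further: 0% = DMSO wells and 100% = LY294002 at 200 µM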
IEC-6 tox-2: counter-screen for KLF5 inhibitors: cytotoxicity in rat IEC-6 cells; IEC-6 rat intestinal cells, viability luminescence; 56% of 610 active; inhibition, % at 4 µM; shares compounds with KLF5 inhibitor; AID 1905; in the data active means inhibition above about 23%;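 further: cells exposed to compounds for 48 hours before viability read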
IEC-6 tox confirm: IEC-6 cytotoxicity, confirmation assay; 63% of 1,900 active; IEC-6 rat intestinal epithelial viability, luminescence; shares compounds with IEC-6 tox-1; inhibition, % at 5 µM;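 further: 0% = vehicle and 100% = reference cytotoxic drug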
* = called active by the depositor; x = no result given. Rows were chosen to be rich in hits. Some 2.6% of all compounds tested hit in one or more screens of this group. Unless noted, no stated cut-off is given here; in the data, active means inhibition above about 22%; inactive means the rest.

SMILES | BaF3 tox | IEC-6 tox-1 | Ba/F3 V617F tox | GPR7 antagonist | DNA FID counter | KLF5 inhibitor | KLF5 inh confirm | IEC-6 tox-2 | others
CCCN1C=CC(=C2C(=O)c3ccccc3C2=O)C=C1 | 21 | 18 | 18 | 7 | 3 | 107* | 106* | 24*
Cc1ccc(Nc2nc(-c3c(C)nc4ncccn34)cs2)cc1 | 78* | 90* | 76* | 17 | -5 | 73* | 79* | 73* | IEC-6 tox confirm=59*
Nc1c(C(=O)c2ccc(Cl)cc2)oc2ccccc12 | 6 | 7 | 0 | 0 | -2 | -24 | x | x
CCCCC(=O)NC(c1ccccc1OC)c1ccc2cccnc2c1O (configuration not stated) | 38* | 24* | 47* | -23 | -37 | 76* | 94* | 48* | IEC-6 tox confirm=57*
CCOCCCNC(=S)Nc1ccc(Br)cc1Cl | 1 | 7 | -3 | -10 | -12 | -18 | x | x
O=C(O)c1ccc(NC(=S)NCc2ccccc2)cc1 | x | -2 | x | -15 | 3 | 2 | x | x
CCN(CC)CCNC(=O)c1ccc(NC(=O)c2ccccc2-c2ccc(C(F)(F)F)cc2)cc1 | x | -3 | x | 2 | 28 | -2 | x | x
CCc1ccc(/C=N/n2c(COc3ccccc3)n[nH]c2=S)cc1 | x | -5 | x | 0 | -29 | -10 | x | x
Cc1ccc(/C=C2\SC(=S)N(CCC(=O)NNC(=O)c3ccc(O)cc3)C2=O)cc1 | x | 1 | x | -11 | -12 | -38 | x | x
COCCCNC(=O)CCCC(=O)NCCCOC | 3 | 0 | -1 | -2 | -4 | -39 | x | x
COc1cccc(OC)c1C(=O)Nc1ccc(Br)c(C(=O)c2ccccc2)c1 | x | 1 | x | -13 | -37 | -11 | x | x
Cc1ccc(OCCSc2nc3ccccc3n2CC(=O)O)cc1C | x | 1 | x | -6 | -34 | -28 | x | x
CCOc1ccccc1NC(=O)Cn1nnc(C(=O)NCc2ccco2)c1N | 86* | 87* | 87* | 12 | -8 | 76* | 88* | 64* | IEC-6 tox confirm=58*
COc1ccccc1Nc1cc(C(=O)NC2CCCC2)c2ccccc2n1 | x | 2 | x | -10 | -17 | -12 | x | x
Cc1cccc(NC(=S)NC(=O)/C=C/c2ccco2)c1 | 78* | 79* | 72* | 20 | -15 | 74* | 23 | 29*
COc1ccc(-n2nnnc2-c2cccc(OC)c2)cc1 | 71* | 84* | 78* | 4 | -15 | 77* | 86* | 58* | IEC-6 tox confirm=59*
CCOC(=O)C1=C(C)N=c2s/c(=C\c3ccc(O)c([N+](=O)[O-])c3)c(=O)n2C1c1ccccc1OC (configuration not stated) | x | -12 | x | -22 | -14 | -3 | x | x
Cc1ccc(Nc2nc(-c3c(C)nc4ccccn34)cs2)cc1 | 92* | 94* | 94* | 18 | 8 | 87* | 87* | 79* | IEC-6 tox confirm=79*
Cc1c(/C(O)=C2/C(=O)C(=O)N(CCN3CCOCC3)C2c2ccccn2)cnn1-c1ccccc1 (configuration not stated) | 5 | 1 | 1 | -19 | -13 | 69* | 36 | 4
CCCCCCCCn1ccc(=N)cc1 | 90* | 43* | 99* | -2 | 6 | 68* | 53 | 48* | IEC-6 tox confirm=43*
CCCC(=O)NC(c1cccs1)c1cc(Cl)c2cccnc2c1O (configuration not stated) | -2 | -1 | -2 | -4 | -6 | -13 | x | x
OCc1nc2ccccc2n1Cc1c(F)cccc1Cl | 1 | -1 | -5 | -18 | -12 | -7 | x | x
COc1cc2c(cc1OC)C(C)N(C(=O)Nc1cc(C)cc(C)c1)CC2 (configuration not stated) | x | 76* | x | 28 | -30 | 63* | 80* | 55* | IEC-6 tox confirm=55*
COc1ccc(Br)cc1CN1CCN(C(=O)c2ccc(F)cc2)CC1 | 4 | 7 | 5 | 16 | -20 | 2 | x | x
Cc1ccsc1/C=N/Nc1ccc(C(=O)O)cc1 | x | 9 | x | -4 | -8 | 63* | 44 | -5
CCCCNC(=O)C1CCN(S(=O)(=O)c2ccc3c(c2)CC(C)N3C(=O)C2CC2)CC1 (configuration not stated) | x | 1 | x | -6 | -44 | -14 | x | x
CC(c1cccs1)N(C(=O)Nc1ccccc1)C1CCCCC1 (configuration not stated) | 6 | -1 | -1 | -2 | 1 | -26 | x | x
